# Compound activity deposited in PubChem by National Center for Advancing Translational Sciences (NCATS).
# FMDV antiviral = High Throughput Screening for Foot and Mouth Disease Virus Antivirals; FMDV antiviral cell-based qHTS; Potency, µM (highest dose often 57.9 µM), without a hit: top-dose activity change, negative = inhibition, usual class: inhibitors; 410,000 compounds, 1.2% hits; AID 1159524, 2015; calls by dose curve; tested in HEK293T cells; also: read-out not given here; potency is read from the fitted curve at half-maximal effect; nearly all actives have a fitted effect of over 45% in size
# HCMV inh = qHTS Assay for inhibitors of the human cytomegalovirus (HCMV) | HFF cells, HCMV-luciferase reporter, 72 h; hits give low values | activity change, negative = inhibition, % at 57.5 µM | 410,000 compounds, 4.5% hits; in the data active = activity change below about -60%; inconclusive = no clear call, values can overlap the other calls; inactive = above about -39%
#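 Human foreskin fibroblasts infected with luciferase-reporter HCMV at MOI 1 PFU/cell, compounds at two doses. Luciferase measured 72 h post infection; normalized to buffer-only basal and Salinomycin (10uM) controls.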
# AmpC detergent = qHTS Inhibitors of AmpC Beta-Lactamase (assay with detergent). AmpC hydrolysis of nitrocefin, absorbance 480 nm, 0.01% Triton. Potency, µM (series often up to 114 µM), inactives show top-dose activity change, negative = inhibition, hits mostly inhibitors. 370,000 compounds, 0.041% hits;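 also: potency is read from the fitted curve at half-maximal effect; 0% = no-compound wells and -100% = no-enzyme wells; nearly all actives have a fitted effect of over 25% in size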
# Target sequence (P00811 whole entry, looked up): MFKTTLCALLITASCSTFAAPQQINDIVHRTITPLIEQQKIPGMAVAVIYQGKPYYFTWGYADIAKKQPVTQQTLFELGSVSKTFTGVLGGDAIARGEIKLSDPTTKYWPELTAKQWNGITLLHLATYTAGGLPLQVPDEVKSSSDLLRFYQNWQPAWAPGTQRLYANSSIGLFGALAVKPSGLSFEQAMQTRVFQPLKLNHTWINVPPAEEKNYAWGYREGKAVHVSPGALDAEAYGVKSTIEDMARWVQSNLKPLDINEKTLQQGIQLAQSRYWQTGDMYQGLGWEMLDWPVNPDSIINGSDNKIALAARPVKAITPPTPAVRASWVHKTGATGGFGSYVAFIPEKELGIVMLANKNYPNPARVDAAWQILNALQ
#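 AmpC (5.3 nM in the dispensed reagent) in 20 mM phosphate pH 7.0 with 0.01% (detergent screen) or 0.0001% Triton X-100 was preincubated with compounds for 15 min at room temperature. Nitrocefin was then added from an 800 uM solution, and hydrolysis was followed at 480 nm.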
# AmpC inh no detg = qHTS Inhibitors of AmpC Beta-Lactamase (assay without detergent). AmpC nitrocefin hydrolysis, absorbance 480 nm, 0.0001% Triton. Potency, µM (top dose mostly 57.1 µM), inactives show at the highest dose activity change, negative = inhibition, hits mostly inhibitors. 330,000 compounds, 0.52% hits;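 also: potency is read from the fitted curve at half-maximal effect; plate controls were no compound for no effect and no enzyme for full effect; nearly all actives have a fitted effect of over 20% in size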
#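 20 mM phosphate pH 7.0 + 0.01% (detergent screen) or 0.0001% Triton X-100; 5.3 nM AmpC reagent; cpd preinc 15 min RT; nitrocefin (800 uM stock) to start; A480 q20 s × 4 min; Activity was normalised to no-enzyme and no-compound control wells.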
# HCV inh = qHTS Assay for Inhibitors of Hepatitis C Virus (HCV) | Huh7.5.1 HCVcc-Cre infection, luciferase reporter, 44 h | Potency, µM (doses to about 41.8 µM), for the others: at the top dose activity change, negative = inhibition, most hits filed as inhibitors | 340,000 compounds, 3.4% hits | AID 651820, 2012; also: potency is read from the fitted curve at half-maximal effect
#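 Cells (1,000/well) were plated 4 h before compound, then infected with HCVcc-Cre virus (~0.5 moi). After 44 h further culture, infection was read as luciferase luminescence following a 15 min substrate incubation at room temperature.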
# * marks the source's active call; other numbers are inactive results; ? = inconclusive; · = no result shown. A selection: hits, their analogues and other compounds. The true share with any hit is near 7.3%. Unless noted, calls follow the shape of the dose curve; as a rule, active = well fitted curve in the direction sought with a large enough effect; inconclusive = small, poorly fitted or top-dose-only effect, or another doubt; inactive = no such curve, though single readings can be large; an effect the other way counts as inactive or inconclusive. Unless noted, % is scaled to controls: 0 for no effect and ±100 for the full control effect.
SMILES,FMDV antiviral,HCMV inh,AmpC detergent,AmpC inh no detg,HCV inh
CC(C)(C)N(Cc1ccccc1)C(=O)CN1C(=O)c2ccccc2S1(=O)=O,-22%,-23,·,22%,11%
N#CCCN(NC(=O)OCc1ccccc1)C(=O)OCc1ccccc1,-2%,-20,·,·,31%
CCOC(=O)c1c(CSc2nc(C)cc(C)c2C#N)n(C)c2cc(Br)c(OC(C)=O)cc12,?,-94*,-10%,-22%,?
Cc1ccc(C)c(C(=O)CSc2n[nH]c(-c3ccncc3)n2)c1,-7%,-33,0%,-16%,-9%
O=C(C[C@H]1C[C@H](C(=O)N2CCOCC2)[C@@]2(CCC3CCCC3)c3[nH]c4cc(-c5ccco5)ccc4c3CCN2C1=O)NCCN1CCOCC1,?,-11,·,259%,?
CCOCCn1c(CN2CCN(C(c3ccccc3)c3ccccc3)CC2)nc2c1c(=O)n(C)c(=O)n2C,-18%,-23,-4%,14%,8%
CN1C(=O)c2ccccc2Sc2ccc(NC(=O)N3CCN(c4ccc(F)cc4)CC3)cc21,-7%,-97*,26%,·,·
CCOC(=O)c1cc2c(=O)n3ccccc3nc2n(Cc2ccco2)c1=NC(=O)c1ccc(C(C)(C)C)cc1,?,-2,5%,·,·
CC1c2ccccc2-c2ccccc2N1C (centres undefined),8%,-26,·,·,13µM*
O=C1NC(=S)N(c2ccccc2)C(=O)/C1=C/c1ccco1,35µM*,39,-14%,-42%,21%
O=C(COc1ccc(Cl)cc1Cl)c1ccc[nH]1,56%,-20,5%,-39%,11%
CC1C/C(=C\c2cccnc2)C(=O)/C(=C/c2cccnc2)C1 (centres undefined),3.5µM*,-101*,0%,-19%,?
Cc1cc(C)c(C(=O)CSc2n[nH]c(-c3ccncc3)n2)c(C)c1,-17%,-66*,-1%,-21%,7%
Nc1ccc(Oc2cccc(Oc3ccc(N)cc3)c2)cc1,10µM*,-76*,10%,-11%,-11%
O=C(c1ccccc1)c1ccc(Cn2cc(CCCO)nn2)cc1,-15%,?,10%,60%,10µM*
Cc1ccc2c(c1)cc(C(=O)NCc1ccccc1)n2C,8%,-71*,2%,-7%,8%
N#Cc1ccccc1S(=O)(=O)N1CCC(Oc2ccc(-n3cnnn3)cc2)CC1,?,-27,22%,·,·
COc1cc2c(cc1NC(=O)CN(C)Cc1cccc(OC)c1OC)oc1ccccc12,-1%,-25,?,40%,3.5µM*
CCN(CC(=O)Nc1ccc(NC(C)=O)cc1)C(=O)c1ccc(COc2ccc(C(C)(C)C)cc2)cc1,-24%,-62*,·,·,?
CCCCc1c(-c2ccc(F)cc2)ncn1CCc1ccccc1OC,25µM*,-62*,·,·,·
N#CCCN(C(=O)COC(=O)c1cccc(S(=O)(=O)N2CCCCCC2)c1)c1ccc(F)cc1,-24%,-22,·,·,-21%
COc1ccc(CCNC(=O)c2ccccc2NC(=O)C2=C(C)OCCS2)c(OC)c1,-4%,-7,0%,-12%,10µM*
COc1ccc(C(=O)NC(=S)NNC(=O)c2ccc(NC(=O)C(C)C)cc2)cc1,-3%,0,-15%,-41%,16µM*
Cc1ccc(Nc2nnc(-c3ccc(C)c(S(=O)(=O)N4CCN(C)CC4)c3)c3ccccc23)cc1,-6%,-8,-8%,·,·
CCC1CN(C(=O)N2CCC(C(=O)NCc3ccccc3OC)CC2)c2cc(C)ccc2O1 (centres undefined),-21%,-14,-6%,139%,?
Cc1ccc(NC(=S)NCC2CCN(C(C)c3ccccc3)C2)cc1C (centres undefined),-3%,-63*,?,-6%,-12%
Cc1cc(C)cc(N(C(=O)c2csnn2)C(C(=O)NC2CCCCC2)c2ccncc2)c1 (centres undefined),6%,-35,-1%,1%,6%
